Laboratory results from PubChem BioAssay (NCI).
Compounds without any hit were thinned out: in the full panel of roughly 83,000, 20% have a hit.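 Each cell line was grown in a 96-well plate and treated with one concentration of compound for 48 hours. Values below 10 were considered active.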 Values without a mark were called inactive. The source made the active and inactive calls.

Columns and labels:
Assay in all cases: NCI-60 one-dose screen, 48 h (100 = growth as untreated, 0 = no growth, -100 = all killed)
Conditions in all cases: 10 µM unless noted
HCT-15 colon = test system: HCT-15 colon
HT29 colon = test system: HT29 colon
SNB-75 CNS = test system: SNB-75 CNS
SNB-19 CNS = test system: SNB-19 CNS
U251 CNS = test system: U251 CNS
SK-MEL-5 melanoma = test system: SK-MEL-5 melanoma
LOX IMVI melanoma = test system: LOX IMVI melanoma
SK-MEL-28 melanoma = test system: SK-MEL-28 melanoma
UACC-62 melanoma = test system: UACC-62 melanoma
PC-3 prostate = test system: PC-3 prostate

SMILES	growth (HCT-15 colon)	growth (HT29 colon)	growth (SNB-75 CNS)	growth (SNB-19 CNS)	growth (U251 CNS)	growth (SK-MEL-5 melanoma)	growth (LOX IMVI melanoma)	growth (SK-MEL-28 melanoma)	growth (UACC-62 melanoma)	growth (PC-3 prostate)
O=C(N(c1ccccc1)c1ccccc1)n1ccc2nc(Cl)nc(Cl)c21	45.1%	24.6%	38.3%	58.5%	59.6%	64.9%	72.1%	80.4%	–	–
Fc1ccc2[nH]cc(SSc3c[nH]c4ccc(F)cc34)c2c1	25.8%	39.2%	64.1%	41.1%	13.8%	70%	25.5%	75.6%	–	–
O=C1/C(=C/C(Cl)=C/c2ccccc2)SC(=S)N1CCc1ccc(O)cc1	2.94% (active)	1.54% (active)	17.3%	6.88% (active)	-58.3% (active)	-47.6% (active)	-79.2% (active)	-26% (active)	–	–
COc1ccc(S(=O)(=O)N2CCN(C)CC2)cc1NC(=O)c1[nH]c(C)c2c1CCCCC2=O	62.4%	28.9%	17.4%	66.5%	68%	43.7%	–	72%	25.6%	–
Oc1ccc(N=Cc2ccccc2O)cc1	120%	99%	89.1%	93.1%	83.3%	–	104%	127%	96.8%	–
COc1ccc(-c2cc(Nc3ccnc(N4CCOCC4)n3)on2)cc1	20.3%	9.4% (active)	-3.66% (active)	39%	23.2%	19.7%	51.9%	69.3%	–	–
COc1ccc(C(=O)c2sc3nc(C)cc(C)c3c2N)cc1OC	85.4%	88.2%	84.3%	79.6%	66%	93.4%	–	101%	80.8%	–
Cc1cc(C)nc(SC2=C(Nc3cc(Cl)ccc3O)C(=O)N(Cc3ccccc3)C2=O)n1	92.1% [30 µM]	108% [30 µM]	81% [30 µM]	89.6% [30 µM]	87.5% [30 µM]	–	71.1% [30 µM]	106% [30 µM]	70.6% [30 µM]	–
Cc1cc(C)c2nc3nc(C)cc(C)c3c(N)c2c1	16.4%	18%	52.7%	35.3%	15.3%	–	7.77% (active)	38.7%	41.8%	–
COc1cc(C(=O)/C=C/c2cccnc2Nc2ccc(Cl)cc2)cc(OC)c1OC	-45.9% (active)	-55.1% (active)	-74.7% (active)	-80.5% (active)	-95.3% (active)	-86.8% (active)	-65.5% (active)	-80.4% (active)	-67% (active)	–
CN(CCCCCl)P(=O)(OCc1ccc([N+](=O)[O-])o1)C(F)(F)c1ccc(CC(=O)NC[C@@H](O)/C=C\[C@@H](O)[C@H](CO)Cc2ccccc2)cc1 (some centres undefined)	96.2%	77%	95.4%	102%	93.7%	97.1%	60.4%	97.8%	–	–
O=C(COc1ccc(/C=C2\COc3ccccc3C2=O)cc1)Nc1nccs1	72.6%	39.1%	84.6%	88.2%	73%	–	63.2%	86.5%	96.4%	–
O=C(O)c1ccc(NC(=O)c2ccc(-c3cccc([N+](=O)[O-])c3)o2)cc1	99.2%	104%	88%	92%	96.8%	–	95.3%	107%	98.4%	–
O=C(COc1cccc(/C=C2\CSc3ccccc3C2=O)c1)Nc1nccs1	75.5%	15.9%	22.2%	79.5%	41.8%	–	-100% (active)	-0.13% (active)	64.1%	–
O=C1c2ccccc2C(=O)c2c1ccc1[nH]c(-c3cccs3)nc21	89.8%	107%	98.9%	100%	72.7%	85%	–	127%	85.5%	–
O=C1/C(=C/c2ccc3c(c2)OCO3)SC(=S)N1CCc1ccc(O)cc1	93%	113%	83.7%	95.5%	102%	98.2%	–	104%	88%	–

SMILES	growth (HCT-15 colon)	growth (HT29 colon)	growth (SNB-75 CNS)	growth (SNB-19 CNS)	growth (U251 CNS)	growth (SK-MEL-5 melanoma)	growth (LOX IMVI melanoma)	growth (SK-MEL-28 melanoma)	growth (UACC-62 melanoma)	growth (PC-3 prostate)
O=[N+]([O-])c1ccccc1/C=N\NC(=S)N/N=C/c1ccccc1[N+](=O)[O-]	35.8%	21.5%	72.4%	69%	62.7%	–	43.4%	78.2%	55.5%	–
CC(=O)Oc1ccc(Cl)cc1CN(C(C)=O)C1CCCCC1	101%	107%	93.7%	95.7%	95.9%	101%	–	106%	86.8%	–
NC(N)=N/N=C(/c1ccccc1)c1ccc(F)cc1	10.3%	-1.2% (active)	18%	26.8%	4.79% (active)	-18.7% (active)	–	35.1%	4.05% (active)	–
CCc1c(Nc2ccccc2C)nc(N)[nH]c1=O	98.4%	110%	92.9%	110%	120%	–	107%	112%	110%	–
COc1cc(/C=C/C(=O)Nc2cccnc2Nc2ccc(F)cc2)cc(OC)c1OC	99%	91.2%	97%	91.1%	70.8%	95.8%	–	103%	–	–
COc1ccc(/C=C/C(=O)c2ccc(O)c(CN3CCN(c4cc5c(cc4F)c(=O)c(C(=O)O)cn5C4CC4)CC3)c2)cc1	19.1%	11.1%	-5.37% (active)	24%	–	-23% (active)	12.8%	57.9%	27.2%	18.1%
O=c1nc2oc3ccc4ccccc4c3cc-2s1	32.4%	15.2%	-16.1% (active)	31.9%	12.5%	–	33.5%	56.7%	37.6%	–
COc1ccc(-c2cc(C(=O)N=Nc3c(O)[nH]c4ccc(Br)cc34)no2)cc1	100%	100%	66.1%	92%	–	97.4%	96%	113%	101%	95.8%
Cc1nn(-c2ccc(F)cc2)c2ncnc(Nc3ccc(NC(=O)Nc4ccc(Cl)c(C(F)(F)F)c4)cc3)c12	11.2%	37.9%	32.4%	23.7%	19.5%	–	34.8%	17.8%	11%	–
O=C(CN1C(=O)/C(=C/c2ccc(Cl)cc2)SC1=S)NCCCN1CCOCC1	93.1%	114%	92.8%	97.9%	98.4%	–	90.5%	101%	97%	–
COc1cccc(-c2nc3sccn3c2-c2ccnc(NCCCNS(=O)(=O)c3cccc(F)c3)c2)c1	13.7%	38.7%	29.3%	55%	–	-31.2% (active)	23.7%	42.6%	-32.7% (active)	13.6%
CSc1nc(NCCN2CCOCC2)c(C#N)c(-c2cccc([N+](=O)[O-])c2)n1	97.4%	106%	62.8%	95.2%	–	99.3%	95.9%	103%	87.4%	97.4%
NC(=O)c1cc(Cl)ccc1NC(=O)/C=C/c1ccccc1	27.3%	8.83% (active)	0.0967% (active)	26.7%	29.8%	–	53.3%	40.6%	47.7%	–
COc1cccc(-c2nn(C(C)(C)C)cc2-c2ccnc(NCCCNS(=O)(=O)c3ccc(C)cc3)c2)c1	107%	105%	69.8%	102%	–	100%	99.5%	112%	107%	102%
N#C/C(=C\c1ccc(-c2ccc(Cl)c(Cl)c2)o1)c1nc(-c2ccco2)cs1	34.6%	88%	70.7%	100%	–	70.5%	93.9%	114%	78.3%	95.8%
